Experimental data as given in PubChem BioAssay (NCI).
This is part of a sample that, as a whole, favours compounds with a hit. Of some 83,000 tested, about 20% had one in any assay.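 Results are percent growth after 48 hours of single-concentration exposure. 100 means growth as in untreated cells, lower positive values show inhibition; negative values down to -100 show cell death.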 Active and inactive are the calls of the source. How the source made its calls: active means growth percent below 10; inactive means the rest.

Assays:
Test in all cases: NCI-60 one-dose screen, 48 h (100 = growth as untreated, 0 = no growth, -100 = all killed)
Conditions in all cases: 10 µM unless noted
SK-MEL-2 melanoma = test system: SK-MEL-2 melanoma
EKVX NSCLC = test system: EKVX NSCLC
SN12C renal = test system: SN12C renal
UO-31 renal = test system: UO-31 renal
TK-10 renal = test system: TK-10 renal
ACHN renal = test system: ACHN renal
CAKI-1 renal = test system: CAKI-1 renal
CCRF-CEM leukemia = test system: CCRF-CEM leukemia
MOLT-4 leukemia = test system: MOLT-4 leukemia
SR leukemia = test system: SR leukemia
RPMI-8226 leukemia = test system: RPMI-8226 leukemia
OVCAR-8 ovarian = test system: OVCAR-8 ovarian
OVCAR-5 ovarian = test system: OVCAR-5 ovarian
OVCAR-4 ovarian = test system: OVCAR-4 ovarian
SK-OV-3 ovarian = test system: SK-OV-3 ovarian
IGROV1 ovarian = test system: IGROV1 ovarian
OVCAR-3 ovarian = test system: OVCAR-3 ovarian
HS 578T breast = test system: HS 578T breast
NCI/ADR-RES ovarian = test system: NCI/ADR-RES ovarian

Measured: growth

COC(=O)C1=C(C(=O)ONCCN(C)C)C2C=CC1(C(Cc1ccccc1)Nc1ccc(F)cc1)O2 (stereo not given)
inactive: SK-MEL-2 melanoma 97% | EKVX NSCLC 102% | SN12C renal 87% | UO-31 renal 81% | TK-10 renal 65.4% | CAKI-1 renal 88% | MOLT-4 leukemia 30.6% | SR leukemia 10.7% | RPMI-8226 leukemia 71.2% | OVCAR-8 ovarian 97.7% | OVCAR-5 ovarian 100% | OVCAR-4 ovarian 94.5% | SK-OV-3 ovarian 104% | IGROV1 ovarian 92.4% | OVCAR-3 ovarian 39.9% | HS 578T breast 125% | NCI/ADR-RES ovarian 102%
active: ACHN renal -18.8% | CCRF-CEM leukemia 2.02%

c1ccc2c(-c3c4ccsc4cc4[nH]c5ccccc5c34)c[nH]c2c1
inactive: SK-MEL-2 melanoma 23.9% | EKVX NSCLC 53.3% | SN12C renal 50.1% | UO-31 renal 40.1% | TK-10 renal 76% | ACHN renal 43.3% | CAKI-1 renal 34.5% | CCRF-CEM leukemia 19.8% | MOLT-4 leukemia 32.2% | SR leukemia 25.7% | RPMI-8226 leukemia 14.8% | OVCAR-8 ovarian 56.9% | OVCAR-5 ovarian 75.2% | OVCAR-4 ovarian 40.8% | SK-OV-3 ovarian 49.5% | IGROV1 ovarian 38.1% | OVCAR-3 ovarian 13.8% | HS 578T breast 33.4% | NCI/ADR-RES ovarian 20.4%

COc1ccc(C(=O)c2cc(C)c(OC)c(C)c2)c(OC)c1O
active: SK-OV-3 ovarian -10.5% | OVCAR-3 ovarian -15.8% | NCI/ADR-RES ovarian 1.87%
inactive: SK-MEL-2 melanoma 26.8% | EKVX NSCLC 59.2% | SN12C renal 28.8% | UO-31 renal 36.6% | TK-10 renal 58.5% | ACHN renal 22.5% | CAKI-1 renal 39.5% | CCRF-CEM leukemia 16.3% | MOLT-4 leukemia 23.4% | SR leukemia 18.8% | RPMI-8226 leukemia 25.9% | OVCAR-8 ovarian 11.3% | OVCAR-5 ovarian 46.9% | OVCAR-4 ovarian 41.1% | IGROV1 ovarian 25.9% | HS 578T breast 18.1%

C=C1C(=O)O[C@H]2[C@H]1CC/C(COC(=O)NCCc1c[nH]c3ccc(Cl)cc13)=C\CC[C@@]1(C)O[C@@H]21
active: SK-MEL-2 melanoma -3.3% | EKVX NSCLC -85.8% | SN12C renal -70.1% | UO-31 renal -99.7% | TK-10 renal -97.2% | ACHN renal -100% | CAKI-1 renal -100% | CCRF-CEM leukemia -18.3% | MOLT-4 leukemia -6.88% | SR leukemia -4.62% | RPMI-8226 leukemia -31.9% | OVCAR-8 ovarian -43.6% | OVCAR-5 ovarian -11.3% | OVCAR-4 ovarian -80.8% | IGROV1 ovarian -83.9% | OVCAR-3 ovarian -96.4%
inactive: SK-OV-3 ovarian 96.4% | HS 578T breast 22.8% | NCI/ADR-RES ovarian 33.9%

c1ccc(-c2nn(-c3ccccc3)[n+](-c3ccccc3-c3ccccc3)n2)cc1
active: SK-MEL-2 melanoma -15.8% | SR leukemia 8.06% | OVCAR-8 ovarian -32.8% | OVCAR-3 ovarian 1.32% | HS 578T breast 9.51%
inactive: EKVX NSCLC 11.7% | SN12C renal 12.9% | UO-31 renal 80.1% | TK-10 renal 26% | ACHN renal 56% | CAKI-1 renal 88.2% | CCRF-CEM leukemia 17.2% | MOLT-4 leukemia 22.9% | RPMI-8226 leukemia 15.3% | OVCAR-5 ovarian 37.1% | OVCAR-4 ovarian 22.3% | SK-OV-3 ovarian 36.5% | IGROV1 ovarian 30.9% | NCI/ADR-RES ovarian 93.1%

CCCCCN1C=C/C(=C\C(=O)N(C)c2cccc3ccccc23)c2ccccc21
inactive: SK-MEL-2 melanoma 109% | EKVX NSCLC 89.1% | SN12C renal 100% | UO-31 renal 82.5% | TK-10 renal 105% | ACHN renal 104% | CAKI-1 renal 89.8% | CCRF-CEM leukemia 89.5% | MOLT-4 leukemia 99% | SR leukemia 81.5% | RPMI-8226 leukemia 78.5% | OVCAR-8 ovarian 98.4% | OVCAR-5 ovarian 109% | OVCAR-4 ovarian 86.5% | SK-OV-3 ovarian 99.6% | IGROV1 ovarian 93.7% | OVCAR-3 ovarian 96.9% | HS 578T breast 99.9% | NCI/ADR-RES ovarian 106%

CCC(=O)c1ccc(O)c(OC)c1
inactive: SK-MEL-2 melanoma 103% | EKVX NSCLC 114% | SN12C renal 94.9% | UO-31 renal 101% | TK-10 renal 99.2% | ACHN renal 103% | CAKI-1 renal 100% | CCRF-CEM leukemia 91% | MOLT-4 leukemia 101% | SR leukemia 108% | RPMI-8226 leukemia 93.7% | OVCAR-8 ovarian 99.4% | OVCAR-5 ovarian 107% | OVCAR-4 ovarian 107% | SK-OV-3 ovarian 122% | IGROV1 ovarian 102% | OVCAR-3 ovarian 110% | HS 578T breast 95.7% | NCI/ADR-RES ovarian 104%

CC(=O)c1cccc(NS(=O)(=O)c2cccc(C(=O)Nc3ccc(Br)cc3)c2)c1
inactive: SK-MEL-2 melanoma 50.6% [25 µM] | EKVX NSCLC 27.1% [25 µM] | SN12C renal 58% [25 µM] | UO-31 renal 41% [25 µM] | TK-10 renal 80.7% [25 µM] | ACHN renal 61.5% [25 µM] | CAKI-1 renal 39.6% [25 µM] | CCRF-CEM leukemia 47.7% [25 µM] | MOLT-4 leukemia 38.7% [25 µM] | SR leukemia 60.6% [25 µM] | RPMI-8226 leukemia 30.4% [25 µM] | OVCAR-8 ovarian 57.1% [25 µM] | OVCAR-5 ovarian 77.9% [25 µM] | OVCAR-4 ovarian 47.6% [25 µM] | SK-OV-3 ovarian 58.1% [25 µM] | IGROV1 ovarian 62.4% [25 µM] | OVCAR-3 ovarian 66.1% [25 µM] | HS 578T breast 80.6% [25 µM] | NCI/ADR-RES ovarian 34.7% [25 µM]

CSc1nc(O)c(-c2ccccc2)c(=O)[nH]1
inactive: SK-MEL-2 melanoma 103% | EKVX NSCLC 94.6% | SN12C renal 96.9% | UO-31 renal 92% | TK-10 renal 97% | ACHN renal 93.3% | CAKI-1 renal 93.6% | CCRF-CEM leukemia 102% | MOLT-4 leukemia 97% | SR leukemia 96% | RPMI-8226 leukemia 102% | OVCAR-8 ovarian 101% | OVCAR-5 ovarian 97.5% | OVCAR-4 ovarian 108% | SK-OV-3 ovarian 116% | IGROV1 ovarian 104% | OVCAR-3 ovarian 120% | HS 578T breast 110% | NCI/ADR-RES ovarian 106%

O=C(c1ccccc1)N1N=C(c2ccc(-n3ccc(C(F)(F)F)n3)cc2)CC1c1ccc[nH]1 (stereo not given)
inactive: SK-MEL-2 melanoma 97.7% | EKVX NSCLC 88.9% | SN12C renal 98.1% | UO-31 renal 77.8% | TK-10 renal 80.8% | ACHN renal 90.6% | CAKI-1 renal 84.1% | CCRF-CEM leukemia 85.6% | MOLT-4 leukemia 75.8% | SR leukemia 66.7% | RPMI-8226 leukemia 74.7% | OVCAR-8 ovarian 93.7% | OVCAR-5 ovarian 83.4% | OVCAR-4 ovarian 110% | SK-OV-3 ovarian 128% | IGROV1 ovarian 95.8% | OVCAR-3 ovarian 103% | HS 578T breast 95.4% | NCI/ADR-RES ovarian 90.2%

O=C1CCCN1c1cccc2cccnc12
inactive: SK-MEL-2 melanoma 104% | EKVX NSCLC 91.5% | SN12C renal 102% | UO-31 renal 81.2% | TK-10 renal 88.5% | ACHN renal 102% | CAKI-1 renal 91.9% | CCRF-CEM leukemia 107% | MOLT-4 leukemia 102% | SR leukemia 101% | RPMI-8226 leukemia 102% | OVCAR-8 ovarian 103% | OVCAR-5 ovarian 109% | OVCAR-4 ovarian 110% | SK-OV-3 ovarian 114% | IGROV1 ovarian 107% | OVCAR-3 ovarian 110% | HS 578T breast 97.3% | NCI/ADR-RES ovarian 99.3%

Cc1nn(-c2ccccc2)c(N2CCOCC2)c1/C=N/N=c1\sc2ccccc2n1C
inactive: SK-MEL-2 melanoma 105% | EKVX NSCLC 82.2% | SN12C renal 81.7% | UO-31 renal 65.2% | TK-10 renal 129% | ACHN renal 82.4% | CAKI-1 renal 67.3% | CCRF-CEM leukemia 67.3% | MOLT-4 leukemia 58.6% | SR leukemia 36.7% | RPMI-8226 leukemia 52.9% | OVCAR-8 ovarian 93.9% | OVCAR-5 ovarian 82% | OVCAR-4 ovarian 98.6% | SK-OV-3 ovarian 76.9% | IGROV1 ovarian 89.5% | OVCAR-3 ovarian 104% | HS 578T breast 91.2% | NCI/ADR-RES ovarian 94.9%

Nc1c(C(=O)Nc2cccc3ccncc23)sc2nc3c(cc12)C(=O)CCC3
inactive: SK-MEL-2 melanoma 25.1% | EKVX NSCLC 62.1% | SN12C renal 54.5% | UO-31 renal 57.7% | TK-10 renal 68.2% | ACHN renal 51.2% | CAKI-1 renal 37.7% | CCRF-CEM leukemia 21.5% | MOLT-4 leukemia 85.2% | SR leukemia 33.3% | RPMI-8226 leukemia 64.6% | OVCAR-8 ovarian 68.1% | OVCAR-5 ovarian 68.5% | OVCAR-4 ovarian 80.7% | SK-OV-3 ovarian 35.3% | IGROV1 ovarian 57.8% | HS 578T breast 21.3% | NCI/ADR-RES ovarian 68.4%
active: OVCAR-3 ovarian 3.84%

COc1ccc(/C=C/C(=O)c2ccc(OC)c(OC)c2)cc1O
inactive: SK-MEL-2 melanoma 99.9% | EKVX NSCLC 87.4% | SN12C renal 73.8% | UO-31 renal 63.9% | TK-10 renal 83.8% | ACHN renal 86% | CAKI-1 renal 62.9% | CCRF-CEM leukemia 62.5% | MOLT-4 leukemia 67.2% | SR leukemia 18.6% | RPMI-8226 leukemia 65.2% | OVCAR-8 ovarian 28.5% | OVCAR-5 ovarian 97.5% | SK-OV-3 ovarian 104% | IGROV1 ovarian 74.5% | OVCAR-3 ovarian 18.8% | HS 578T breast 92.6%
active: NCI/ADR-RES ovarian 5.7%

CCCCCCN(C)Cc1ccc(OCCOc2ccc(CN(C)CCCCCC)cc2)cc1
active: SK-MEL-2 melanoma -40.8% | UO-31 renal -5.75% | MOLT-4 leukemia -4.95% | SR leukemia -43.7% | RPMI-8226 leukemia -14.4% | HS 578T breast -22% | NCI/ADR-RES ovarian 1.98%
inactive: EKVX NSCLC 55.3% | SN12C renal 40.1% | TK-10 renal 31.6% | ACHN renal 35.1% | CAKI-1 renal 27.2% | CCRF-CEM leukemia 13.3% | OVCAR-8 ovarian 47.7% | OVCAR-5 ovarian 42.9% | OVCAR-4 ovarian 31.4% | SK-OV-3 ovarian 48.6% | OVCAR-3 ovarian 44.9%

CC(=O)O[C@]1(C(C)=O)CC[C@H]2[C@@H]3C=C(Cl)C4=CC(=O)CC[C@]4(C)[C@H]3CC[C@@]21C
inactive: SK-MEL-2 melanoma 98.6% | EKVX NSCLC 107% | SN12C renal 97.7% | UO-31 renal 93.8% | TK-10 renal 113% | ACHN renal 108% | CAKI-1 renal 94.6% | CCRF-CEM leukemia 95.3% | MOLT-4 leukemia 84.9% | SR leukemia 92.1% | RPMI-8226 leukemia 92.7% | OVCAR-8 ovarian 101% | OVCAR-5 ovarian 101% | OVCAR-4 ovarian 100% | SK-OV-3 ovarian 107% | OVCAR-3 ovarian 121% | NCI/ADR-RES ovarian 99.6%
